# According to PubChem BioAssay (EPA / NIEHS):
# Records with an inconclusive call do not appear. The source made the active and inactive calls. Rule for the calls, unless noted: active = hit-call score of the fitted dose curve at least 0.9, where 1 is the maximum; inconclusive = response in the unintended direction; inactive = score below 0.9.
# Molecular target: Voltage-gated inwardly rectifying potassium channel KCNH2 (Homo sapiens) (UniProt Q12809)
# Experiment: NVS_IC_hKhERGCh: NovaScreen (NVS) Ion Channel Assay for human Potassium Channel ERG (KhERGCh) (AID 2283333)
# How it was run: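 Membranes from CHO cells expressing human ERG; displacement of radioligand measured by filtration and scintillation after 0.75 h. Single-concentration duplicate screen at 25 uM, then concentration-response for actives; DMSO baseline.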
# Voltage-gated inwardly rectifying potassium channel KCNH2 (Homo sapiens), sequence (Q12809 whole entry, looked up): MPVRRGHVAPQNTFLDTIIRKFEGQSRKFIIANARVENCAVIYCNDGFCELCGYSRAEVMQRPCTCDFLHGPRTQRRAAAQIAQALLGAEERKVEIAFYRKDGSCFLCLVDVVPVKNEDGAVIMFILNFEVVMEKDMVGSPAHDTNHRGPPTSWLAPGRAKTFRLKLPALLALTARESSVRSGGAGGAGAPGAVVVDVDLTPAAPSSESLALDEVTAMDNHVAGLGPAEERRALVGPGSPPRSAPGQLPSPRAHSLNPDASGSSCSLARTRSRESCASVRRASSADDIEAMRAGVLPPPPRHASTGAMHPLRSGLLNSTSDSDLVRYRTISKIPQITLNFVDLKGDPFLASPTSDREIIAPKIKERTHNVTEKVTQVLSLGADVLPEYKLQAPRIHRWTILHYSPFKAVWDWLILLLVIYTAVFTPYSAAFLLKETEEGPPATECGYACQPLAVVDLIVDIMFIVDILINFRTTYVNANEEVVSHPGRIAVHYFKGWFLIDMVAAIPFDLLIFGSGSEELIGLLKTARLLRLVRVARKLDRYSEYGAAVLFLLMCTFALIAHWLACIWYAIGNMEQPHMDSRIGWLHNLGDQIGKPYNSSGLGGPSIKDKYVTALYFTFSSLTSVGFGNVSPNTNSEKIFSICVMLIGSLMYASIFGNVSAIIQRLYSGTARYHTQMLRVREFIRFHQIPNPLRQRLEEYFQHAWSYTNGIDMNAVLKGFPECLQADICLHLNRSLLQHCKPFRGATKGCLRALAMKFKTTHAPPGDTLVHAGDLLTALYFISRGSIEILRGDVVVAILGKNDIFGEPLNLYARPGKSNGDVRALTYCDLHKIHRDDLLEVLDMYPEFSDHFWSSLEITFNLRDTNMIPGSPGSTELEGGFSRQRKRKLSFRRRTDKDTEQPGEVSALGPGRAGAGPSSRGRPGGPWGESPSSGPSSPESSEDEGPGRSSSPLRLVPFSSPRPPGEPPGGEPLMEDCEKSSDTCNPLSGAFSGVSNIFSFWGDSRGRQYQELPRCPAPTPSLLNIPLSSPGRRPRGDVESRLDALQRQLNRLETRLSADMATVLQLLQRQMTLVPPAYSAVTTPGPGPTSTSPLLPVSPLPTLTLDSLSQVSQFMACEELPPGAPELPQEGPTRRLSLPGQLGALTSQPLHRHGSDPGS
Structure (SMILES),AC50,outcome
O=S(=O)(O)c1ccc(N=Nc2c(O)ccc3cc(S(=O)(=O)O)ccc23)cc1,12.3 µM (active),
CCCCN1C(=O)[C@@H]([C@H](O)C2CCCCC2)NC(=O)C12CCN(Cc1ccc(Oc3ccc(C(=O)O)cc3)cc1)CC2,,inactive
OC[C@H]1O[C@@](CO)(O[C@H]2O[C@H](CO)[C@@H](O)[C@H](O)[C@H]2O)[C@@H](O)[C@@H]1O,,inactive
c1ccc(C(O[C@@H]2CCCN(CCc3ccc4c(c3)OCO4)C2)c2ccccc2)cc1,,inactive

# Molecular target: Glutamate receptor ionotropic, kainate 1 (Rattus norvegicus) (UniProt P22756)
# Experiment: NVS_IC_rKAR: NovaScreen (NVS) Ion Channel Assay for rat Kainic Acid Receptors (KAR) (AID 2283334; active = hit-call score of the fitted dose curve at least 0.9, where 1 is the maximum; inactive = score below 0.9)
# How it was run: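 Rat forebrain membrane preparation incubated 1 h with radioligand and test chemical; bound signal read by filtration and scintillation. Single-concentration screen at 25 uM, then concentration series to 50 uM maximum.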
# Glutamate receptor ionotropic, kainate 1 (Rattus norvegicus), sequence (P22756 whole entry, looked up): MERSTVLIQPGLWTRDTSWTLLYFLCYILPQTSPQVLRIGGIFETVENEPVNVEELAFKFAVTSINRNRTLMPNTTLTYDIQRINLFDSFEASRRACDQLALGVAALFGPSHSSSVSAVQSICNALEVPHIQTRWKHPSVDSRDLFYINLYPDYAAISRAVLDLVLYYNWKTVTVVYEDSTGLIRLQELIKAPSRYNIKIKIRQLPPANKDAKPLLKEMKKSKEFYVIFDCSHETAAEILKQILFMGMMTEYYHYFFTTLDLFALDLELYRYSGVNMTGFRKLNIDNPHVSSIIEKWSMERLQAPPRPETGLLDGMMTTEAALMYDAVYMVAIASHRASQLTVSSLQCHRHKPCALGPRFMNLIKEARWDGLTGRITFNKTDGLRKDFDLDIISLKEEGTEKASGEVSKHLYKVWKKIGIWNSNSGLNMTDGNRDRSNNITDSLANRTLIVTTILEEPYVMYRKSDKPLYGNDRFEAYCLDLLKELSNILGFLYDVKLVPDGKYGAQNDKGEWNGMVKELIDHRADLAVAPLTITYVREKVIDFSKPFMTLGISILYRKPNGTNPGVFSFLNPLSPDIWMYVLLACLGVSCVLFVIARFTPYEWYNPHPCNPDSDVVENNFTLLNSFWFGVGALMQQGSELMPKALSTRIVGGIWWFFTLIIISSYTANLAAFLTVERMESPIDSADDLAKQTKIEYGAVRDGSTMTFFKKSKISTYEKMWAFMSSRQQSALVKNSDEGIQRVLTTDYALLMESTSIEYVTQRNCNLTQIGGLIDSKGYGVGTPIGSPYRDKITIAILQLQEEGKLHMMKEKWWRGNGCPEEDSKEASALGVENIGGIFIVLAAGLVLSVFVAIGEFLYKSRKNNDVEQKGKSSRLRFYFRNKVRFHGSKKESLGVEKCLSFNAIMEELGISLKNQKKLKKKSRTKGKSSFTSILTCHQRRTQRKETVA
row,Structure (SMILES),outcome
1,O=S(=O)(O)c1ccc(N=Nc2c(O)ccc3cc(S(=O)(=O)O)ccc23)cc1,inactive
2,O=C(O)c1cccc(C[C@@H]2COc3ccc(OCc4nc5cc(F)ccc5s4)cc3[C@@H]2O)c1,inactive
3,C=CCc1cc(S(=O)(=O)c2ccc(O)c(CC=C)c2)ccc1O,inactive
4,OC[C@H]1O[C@@](CO)(O[C@H]2O[C@H](CO)[C@@H](O)[C@H](O)[C@H]2O)[C@@H](O)[C@@H]1O,inactive
5,COc1cc2c(c(OC)c1OC)-c1ccc(OC)c(=O)cc1[C@@H](NC(C)=O)CC2,inactive

# Molecular target: rat Peripheral-type Benzodiazepine Receptor (PBR), Tspo (gene 24230) (UniProt P16257)
# Experiment: NVS_MP_rPBR: NovaScreen (NVS) Membrane Protein Assay for rat Peripheral-type Benzodiazepine Receptor (PBR) (AID 2283335)
# How it was run: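 Single-concentration duplicate screening at 25 uM preceded concentration-series retesting of actives. Binding of a specific radioligand to rat kidney membrane PBR was read by filtration radiodetection after 1 h, with plate-wise positive and negative controls.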
# rat Peripheral-type Benzodiazepine Receptor (PBR), Tspo (gene 24230), sequence (P16257 whole entry, looked up): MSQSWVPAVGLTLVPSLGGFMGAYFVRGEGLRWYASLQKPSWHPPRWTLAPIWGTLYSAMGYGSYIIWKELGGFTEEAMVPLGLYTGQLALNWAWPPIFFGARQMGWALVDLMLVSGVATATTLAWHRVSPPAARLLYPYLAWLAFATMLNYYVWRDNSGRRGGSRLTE
Structure (SMILES),AC50,outcome
CC(C)C(=O)Nc1ccc([N+](=O)[O-])c(C(F)(F)F)c1,4.95 µM (active),
CCN(CC)C(=S)SSC(=S)N(CC)CC,0.31 µM (active),
c1ccc(C(O[C@@H]2CCCN(CCc3ccc4c(c3)OCO4)C2)c2ccccc2)cc1,,inactive

# Molecular target: Small conductance calcium-activated potassium channel protein 1 (Rattus norvegicus) (UniProt P70606)
# Experiment: NVS_IC_rKCaCh: NovaScreen (NVS) Ion Channel Assay for rat Potassium Channel, Ca2+ Act., VI (KCaCh) (AID 2283336)
# How it was run: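 Filter-based scintillation counting of radioligand bound to rat forebrain membrane preparations, measured 1 h after compound addition. Primary screen used 25 uM in duplicate, with concentration-response follow-up; signal decrease relative to DMSO marks activity.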
# Small conductance calcium-activated potassium channel protein 1 (Rattus norvegicus), sequence (P70606 whole entry, looked up): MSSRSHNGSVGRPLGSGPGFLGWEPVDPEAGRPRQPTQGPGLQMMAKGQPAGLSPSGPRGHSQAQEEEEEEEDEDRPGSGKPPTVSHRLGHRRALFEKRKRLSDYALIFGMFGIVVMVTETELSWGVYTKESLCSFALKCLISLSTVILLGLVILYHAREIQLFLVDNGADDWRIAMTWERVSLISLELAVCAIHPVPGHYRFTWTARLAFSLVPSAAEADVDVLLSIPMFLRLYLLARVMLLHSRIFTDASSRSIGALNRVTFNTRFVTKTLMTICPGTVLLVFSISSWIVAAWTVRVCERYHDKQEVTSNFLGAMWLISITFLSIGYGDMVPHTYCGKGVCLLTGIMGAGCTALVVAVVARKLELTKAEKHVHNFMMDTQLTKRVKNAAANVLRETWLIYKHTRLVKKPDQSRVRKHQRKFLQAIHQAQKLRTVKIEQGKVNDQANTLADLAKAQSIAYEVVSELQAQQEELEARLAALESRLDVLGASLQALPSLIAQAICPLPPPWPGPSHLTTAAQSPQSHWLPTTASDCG
row,Structure (SMILES),outcome
1,Cc1nc(-c2ccccn2)ncc1C(=O)Nn1cc(C)c2cc(F)ccc21,inactive
2,OCc1ccccc1,inactive
3,CC1(C)C(=O)N(Cl)C(=O)N1Cl,inactive
